Experimental data: PMC7862700, “An all-to-all approach to the identification of sequence-specific readers for epigenetic DNA modifications on cytosine”

Assays:
Assay in all cases: DAPPL (digital affinity profiling via proximity ligation, sequencing); 10 mM Tris-HCl pH 7.5, 50 mM NaCl, 1 mM DTT, 4% glycerol, room temperature, 30 min; GST-TFs on glutathione beads, 16-mer random dsDNA library, 0.1% formaldehyde crosslink after washing; high values mean tight binding
Conditions in all cases: protein: recombinant; tags: N-terminal GST; dsDNA, one strand shown
[1] = target: T1, FLI1 (Homo sapiens, UniProt Q01543 1-452)
T1 sequence: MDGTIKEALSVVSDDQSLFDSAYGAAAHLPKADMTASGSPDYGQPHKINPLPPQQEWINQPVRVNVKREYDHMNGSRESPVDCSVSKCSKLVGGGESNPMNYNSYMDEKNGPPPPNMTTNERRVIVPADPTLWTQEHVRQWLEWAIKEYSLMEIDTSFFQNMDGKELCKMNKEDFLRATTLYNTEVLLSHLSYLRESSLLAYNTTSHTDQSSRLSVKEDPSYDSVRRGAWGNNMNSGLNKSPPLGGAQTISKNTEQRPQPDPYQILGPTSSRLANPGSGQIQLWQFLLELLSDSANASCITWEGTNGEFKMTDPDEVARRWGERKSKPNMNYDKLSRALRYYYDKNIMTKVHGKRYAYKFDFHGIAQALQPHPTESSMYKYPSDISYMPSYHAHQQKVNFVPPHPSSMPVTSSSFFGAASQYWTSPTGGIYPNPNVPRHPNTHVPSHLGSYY
Method in brief: (§1)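 Pools were built from human transcription factors expressed in yeast as GST fusions, captured on glutathione beads and DNA-barcoded, along with a tag-only sample. Incubation with 200 nmole of a 16-mer random double-stranded DNA library lasted 30 min at room temperature in Tris/NaCl/DTT/glycerol buffer, and was followed by washing, 0.1% formaldehyde crosslinking, proximity ligation, PCR amplification and Illumina NextSeq500 sequencing. Binding signal is the quotient of each hexamer's read frequency for a factor and its frequency for the tag-only sample.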

[2] = target: T2, ELK1 (Homo sapiens, UniProt P19419 1-428)
T2 sequence: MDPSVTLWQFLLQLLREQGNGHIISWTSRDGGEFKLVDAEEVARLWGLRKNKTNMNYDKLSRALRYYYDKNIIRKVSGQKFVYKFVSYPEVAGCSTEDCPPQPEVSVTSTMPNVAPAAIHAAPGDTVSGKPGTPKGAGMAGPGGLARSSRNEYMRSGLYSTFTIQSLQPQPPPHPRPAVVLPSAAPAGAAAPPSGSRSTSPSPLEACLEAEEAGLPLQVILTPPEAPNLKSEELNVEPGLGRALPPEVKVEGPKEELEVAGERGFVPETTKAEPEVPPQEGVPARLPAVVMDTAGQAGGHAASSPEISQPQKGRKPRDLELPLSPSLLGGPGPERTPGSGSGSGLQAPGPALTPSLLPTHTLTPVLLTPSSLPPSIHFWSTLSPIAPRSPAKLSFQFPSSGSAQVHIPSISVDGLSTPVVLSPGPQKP
Method in brief: as §1

[3] = target: T3, GABPA (Homo sapiens, UniProt Q06546 1-454)
T3 sequence: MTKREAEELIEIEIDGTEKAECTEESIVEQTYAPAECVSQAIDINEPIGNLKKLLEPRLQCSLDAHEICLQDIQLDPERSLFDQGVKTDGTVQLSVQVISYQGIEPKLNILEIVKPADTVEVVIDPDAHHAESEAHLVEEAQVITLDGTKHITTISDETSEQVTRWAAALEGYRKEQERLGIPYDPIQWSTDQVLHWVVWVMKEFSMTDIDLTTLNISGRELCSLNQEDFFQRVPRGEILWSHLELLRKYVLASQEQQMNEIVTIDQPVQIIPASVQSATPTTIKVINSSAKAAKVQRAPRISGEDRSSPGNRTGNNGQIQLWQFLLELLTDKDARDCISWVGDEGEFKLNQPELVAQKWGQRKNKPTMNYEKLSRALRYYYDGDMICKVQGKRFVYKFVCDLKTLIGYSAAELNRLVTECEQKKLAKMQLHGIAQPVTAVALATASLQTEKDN
Method in brief: as §1

[4] = target: T4, EHF (Homo sapiens, UniProt Q9NZC4 1-300)
T4 sequence: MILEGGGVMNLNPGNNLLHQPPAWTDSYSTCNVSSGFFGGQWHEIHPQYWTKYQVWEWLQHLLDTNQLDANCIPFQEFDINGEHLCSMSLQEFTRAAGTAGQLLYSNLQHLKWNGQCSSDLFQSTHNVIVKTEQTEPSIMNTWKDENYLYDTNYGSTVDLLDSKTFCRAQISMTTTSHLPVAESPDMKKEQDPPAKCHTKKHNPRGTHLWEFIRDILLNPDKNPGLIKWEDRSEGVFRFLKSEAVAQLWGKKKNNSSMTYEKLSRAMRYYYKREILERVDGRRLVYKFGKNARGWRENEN
Method in brief: as §1

[5] = target: SPI1 (Homo sapiens, UniProt P17947 1-270)
Method in brief: as §1

[6] = target: ETV5 (Homo sapiens, UniProt P41161 1-510)
Method in brief: as §1

[7] = target: T5, ELF3 (Homo sapiens, UniProt P78545 1-371)
T5 sequence: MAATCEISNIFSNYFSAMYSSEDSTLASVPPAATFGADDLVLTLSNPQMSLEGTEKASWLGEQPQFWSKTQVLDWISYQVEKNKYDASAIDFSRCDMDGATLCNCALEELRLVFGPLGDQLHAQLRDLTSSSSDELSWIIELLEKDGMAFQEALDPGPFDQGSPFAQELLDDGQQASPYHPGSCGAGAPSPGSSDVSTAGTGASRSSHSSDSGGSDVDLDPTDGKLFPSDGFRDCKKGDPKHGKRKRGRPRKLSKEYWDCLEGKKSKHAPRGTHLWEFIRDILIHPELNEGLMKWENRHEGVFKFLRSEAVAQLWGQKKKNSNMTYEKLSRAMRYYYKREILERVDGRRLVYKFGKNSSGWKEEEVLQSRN
Method in brief: as §1

[8] = target: T6, ERF (Homo sapiens, UniProt P50548 1-548)
T6 sequence: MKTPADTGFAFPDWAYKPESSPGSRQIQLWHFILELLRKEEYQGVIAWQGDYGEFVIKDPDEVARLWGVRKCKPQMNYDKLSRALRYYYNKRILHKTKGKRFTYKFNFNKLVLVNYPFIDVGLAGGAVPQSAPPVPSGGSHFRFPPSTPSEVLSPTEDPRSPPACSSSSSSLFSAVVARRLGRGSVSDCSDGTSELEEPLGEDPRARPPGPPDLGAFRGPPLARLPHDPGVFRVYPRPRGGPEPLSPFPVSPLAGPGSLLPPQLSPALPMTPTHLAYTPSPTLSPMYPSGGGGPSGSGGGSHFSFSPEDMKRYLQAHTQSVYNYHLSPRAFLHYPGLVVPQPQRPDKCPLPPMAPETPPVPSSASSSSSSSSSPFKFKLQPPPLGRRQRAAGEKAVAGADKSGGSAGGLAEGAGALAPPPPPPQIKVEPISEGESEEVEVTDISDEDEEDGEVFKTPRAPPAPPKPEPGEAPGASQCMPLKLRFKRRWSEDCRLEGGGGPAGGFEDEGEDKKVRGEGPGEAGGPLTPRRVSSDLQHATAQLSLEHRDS
Method in brief: as §1

[9] = target: T7, ETS2 (Homo sapiens, UniProt P15036 1-469)
T7 sequence: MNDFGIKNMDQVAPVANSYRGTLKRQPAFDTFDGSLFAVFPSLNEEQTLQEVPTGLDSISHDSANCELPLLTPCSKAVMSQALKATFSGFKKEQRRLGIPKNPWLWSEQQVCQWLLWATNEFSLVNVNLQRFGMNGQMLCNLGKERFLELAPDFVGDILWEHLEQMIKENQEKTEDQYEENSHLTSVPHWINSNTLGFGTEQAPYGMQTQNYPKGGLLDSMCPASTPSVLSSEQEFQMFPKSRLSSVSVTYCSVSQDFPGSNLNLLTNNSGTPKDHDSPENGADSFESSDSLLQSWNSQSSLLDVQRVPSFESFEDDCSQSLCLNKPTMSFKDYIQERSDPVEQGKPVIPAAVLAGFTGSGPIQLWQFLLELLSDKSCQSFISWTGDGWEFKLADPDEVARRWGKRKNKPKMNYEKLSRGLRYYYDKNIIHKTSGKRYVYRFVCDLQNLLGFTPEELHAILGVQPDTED
Method in brief: as §1

[10] = target: ELF1 (Homo sapiens, UniProt P32519 1-619)
Method in brief: as §1

[11] = target: SPIB (Homo sapiens, UniProt Q01892 1-262)
Method in brief: as §1

[12] = target: ELF4 (Homo sapiens, UniProt Q99607 1-663)
Method in brief: as §1

[13] = target: T8, ETV2 (Homo sapiens, UniProt O00321 1-342)
T8 sequence: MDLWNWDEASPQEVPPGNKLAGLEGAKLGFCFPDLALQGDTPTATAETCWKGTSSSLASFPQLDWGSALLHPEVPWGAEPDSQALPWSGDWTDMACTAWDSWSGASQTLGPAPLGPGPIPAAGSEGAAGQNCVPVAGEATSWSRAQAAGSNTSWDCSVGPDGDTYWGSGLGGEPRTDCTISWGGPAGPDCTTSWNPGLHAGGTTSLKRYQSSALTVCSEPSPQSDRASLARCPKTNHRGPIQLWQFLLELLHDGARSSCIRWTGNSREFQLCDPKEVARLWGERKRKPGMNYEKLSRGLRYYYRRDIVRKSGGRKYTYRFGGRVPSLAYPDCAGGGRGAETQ
Method in brief: as §1

[14] = target: T9, ETV7 (Homo sapiens, UniProt Q9Y603 1-341)
T9 sequence: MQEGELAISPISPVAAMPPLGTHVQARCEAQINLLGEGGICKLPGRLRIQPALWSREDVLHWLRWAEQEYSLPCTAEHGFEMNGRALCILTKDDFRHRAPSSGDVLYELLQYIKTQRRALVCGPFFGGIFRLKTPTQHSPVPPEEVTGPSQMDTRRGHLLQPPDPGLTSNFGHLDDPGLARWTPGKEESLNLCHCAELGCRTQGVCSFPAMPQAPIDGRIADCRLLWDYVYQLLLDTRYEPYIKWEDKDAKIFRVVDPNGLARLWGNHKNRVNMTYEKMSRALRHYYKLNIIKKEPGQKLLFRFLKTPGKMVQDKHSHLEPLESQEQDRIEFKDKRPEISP
Method in brief: as §1

[15] = target: ETV6 (Homo sapiens, UniProt P41212 1-452)
Method in brief: as §1

Chain of ETV5 (P41161 whole entry): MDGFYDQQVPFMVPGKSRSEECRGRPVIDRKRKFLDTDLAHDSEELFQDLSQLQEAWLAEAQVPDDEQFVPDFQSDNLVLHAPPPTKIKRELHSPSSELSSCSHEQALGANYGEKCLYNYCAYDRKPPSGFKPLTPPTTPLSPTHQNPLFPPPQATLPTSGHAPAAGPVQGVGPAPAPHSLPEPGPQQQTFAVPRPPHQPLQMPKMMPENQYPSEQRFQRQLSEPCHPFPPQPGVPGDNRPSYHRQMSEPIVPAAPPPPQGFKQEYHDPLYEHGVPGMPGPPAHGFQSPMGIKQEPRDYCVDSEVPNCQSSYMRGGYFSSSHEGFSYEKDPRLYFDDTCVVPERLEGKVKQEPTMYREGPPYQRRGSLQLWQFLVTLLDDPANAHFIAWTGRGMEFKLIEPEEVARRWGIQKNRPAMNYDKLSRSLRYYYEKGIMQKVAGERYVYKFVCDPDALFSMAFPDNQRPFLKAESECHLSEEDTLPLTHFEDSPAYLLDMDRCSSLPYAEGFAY
Chain of ELF1 (P32519 whole entry): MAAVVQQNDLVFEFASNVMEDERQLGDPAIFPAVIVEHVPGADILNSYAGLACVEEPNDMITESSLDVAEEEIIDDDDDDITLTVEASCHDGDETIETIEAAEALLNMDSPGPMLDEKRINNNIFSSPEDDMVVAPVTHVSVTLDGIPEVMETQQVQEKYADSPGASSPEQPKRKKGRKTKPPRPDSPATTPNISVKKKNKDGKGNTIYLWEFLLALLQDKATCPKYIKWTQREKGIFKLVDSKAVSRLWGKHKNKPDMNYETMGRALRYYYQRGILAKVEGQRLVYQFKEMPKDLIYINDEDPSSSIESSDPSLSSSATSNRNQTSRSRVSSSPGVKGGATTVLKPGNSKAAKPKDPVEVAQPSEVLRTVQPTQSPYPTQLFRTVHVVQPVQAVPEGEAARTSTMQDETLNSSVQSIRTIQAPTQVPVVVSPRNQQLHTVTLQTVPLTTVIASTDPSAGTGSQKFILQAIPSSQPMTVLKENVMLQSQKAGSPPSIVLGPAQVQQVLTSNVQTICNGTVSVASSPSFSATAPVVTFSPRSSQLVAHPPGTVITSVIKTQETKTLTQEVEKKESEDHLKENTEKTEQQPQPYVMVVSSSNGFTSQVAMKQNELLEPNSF
Chain of ETV6 (P41212 whole entry): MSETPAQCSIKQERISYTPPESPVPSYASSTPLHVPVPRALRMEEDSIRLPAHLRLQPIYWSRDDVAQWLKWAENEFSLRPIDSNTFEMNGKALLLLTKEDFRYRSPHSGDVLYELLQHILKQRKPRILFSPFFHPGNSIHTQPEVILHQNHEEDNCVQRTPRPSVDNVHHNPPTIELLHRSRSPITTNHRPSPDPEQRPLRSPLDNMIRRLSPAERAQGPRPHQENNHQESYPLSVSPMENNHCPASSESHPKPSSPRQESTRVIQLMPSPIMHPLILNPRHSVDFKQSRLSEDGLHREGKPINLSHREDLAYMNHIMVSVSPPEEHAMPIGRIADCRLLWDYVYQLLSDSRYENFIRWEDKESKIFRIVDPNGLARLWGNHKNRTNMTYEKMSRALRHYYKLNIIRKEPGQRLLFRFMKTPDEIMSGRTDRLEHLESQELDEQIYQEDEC
Chain of SPIB (Q01892 whole entry): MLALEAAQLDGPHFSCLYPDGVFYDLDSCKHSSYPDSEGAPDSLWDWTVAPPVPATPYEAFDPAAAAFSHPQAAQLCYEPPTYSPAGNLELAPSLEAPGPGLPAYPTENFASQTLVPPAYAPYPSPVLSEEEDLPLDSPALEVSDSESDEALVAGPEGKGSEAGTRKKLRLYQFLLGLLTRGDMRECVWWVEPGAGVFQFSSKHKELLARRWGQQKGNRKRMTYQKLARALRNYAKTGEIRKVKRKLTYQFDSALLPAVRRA
Chain of ELF4 (Q99607 whole entry): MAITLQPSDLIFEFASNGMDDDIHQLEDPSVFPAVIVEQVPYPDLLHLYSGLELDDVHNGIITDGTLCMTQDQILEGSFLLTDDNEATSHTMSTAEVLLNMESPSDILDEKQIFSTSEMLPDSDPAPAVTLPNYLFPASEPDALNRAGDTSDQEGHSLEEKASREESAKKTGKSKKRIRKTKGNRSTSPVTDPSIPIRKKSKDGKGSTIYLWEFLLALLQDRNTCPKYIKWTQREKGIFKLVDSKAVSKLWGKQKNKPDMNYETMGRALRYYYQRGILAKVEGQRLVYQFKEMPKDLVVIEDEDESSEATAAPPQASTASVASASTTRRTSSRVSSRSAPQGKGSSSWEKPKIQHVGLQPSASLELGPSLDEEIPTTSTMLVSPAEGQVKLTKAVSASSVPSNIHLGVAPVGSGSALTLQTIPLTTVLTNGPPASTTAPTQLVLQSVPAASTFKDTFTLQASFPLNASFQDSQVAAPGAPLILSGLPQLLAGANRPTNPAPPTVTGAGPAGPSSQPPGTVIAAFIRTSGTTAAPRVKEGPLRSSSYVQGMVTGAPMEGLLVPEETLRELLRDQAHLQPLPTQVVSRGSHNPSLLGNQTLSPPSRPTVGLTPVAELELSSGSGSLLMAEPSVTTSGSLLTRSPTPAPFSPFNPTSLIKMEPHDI

Sequence	binding signal [1]	binding signal [2]	binding signal [3]	binding signal [4]	binding signal [5]	binding signal [6]	binding signal [7]	binding signal [8]	binding signal [9]	binding signal [10]	binding signal [11]	binding signal [12]	binding signal [13]	binding signal [14]	binding signal [15]
ATAGCG	1.08 fold enrichment (6-mer frequency, TF over GST control)	1.03 fold enrichment (6-mer frequency, TF over GST control)	1.01 fold enrichment (6-mer frequency, TF over GST control)	1.05 fold enrichment (6-mer frequency, TF over GST control)	1.07 fold enrichment (6-mer frequency, TF over GST control)	1.04 fold enrichment (6-mer frequency, TF over GST control)	1.11 fold enrichment (6-mer frequency, TF over GST control)	1.1 fold enrichment (6-mer frequency, TF over GST control)	1 fold enrichment (6-mer frequency, TF over GST control)						
ACATAG	1.12 fold enrichment (6-mer frequency, TF over GST control)		1.03 fold enrichment (6-mer frequency, TF over GST control)	1.07 fold enrichment (6-mer frequency, TF over GST control)		1.08 fold enrichment (6-mer frequency, TF over GST control)	1.14 fold enrichment (6-mer frequency, TF over GST control)	1.11 fold enrichment (6-mer frequency, TF over GST control)	1.05 fold enrichment (6-mer frequency, TF over GST control)	1.07 fold enrichment (6-mer frequency, TF over GST control)	1.01 fold enrichment (6-mer frequency, TF over GST control)	1.04 fold enrichment (6-mer frequency, TF over GST control)	1.11 fold enrichment (6-mer frequency, TF over GST control)	1.13 fold enrichment (6-mer frequency, TF over GST control)	1.07 fold enrichment (6-mer frequency, TF over GST control)
